The whole screen tested about 340,000 compounds, of which about 12,000 (3.5%) were called active. Not shown: some 18% with an inconclusive outcome. Calls follow the shape of the dose curve; as a rule, active = well fitted inhibition curve with a large enough effect; inconclusive = small, poorly fitted or top-dose-only effect, or another doubt; inactive = no such curve, though single readings can be large or run the other way. The full list was thinned out, with actives kept by preference. The source holds several records for some structures; these can differ, active in one and inactive in another.
Test: qHTS Assay for Inhibitors of Hepatitis C Virus (HCV)
Details: Huh7.5.1 HCVcc-Cre infection, luciferase reporter, 44 h; series mostly up to 41.8 µM; activity change, negative = inhibition: at the top concentration
Procedure, shortened: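 After 44 h co-culture of compound, cells and HCVcc-Cre (~0.5 moi), substrate is added for 15 min at room temperature and luciferase measured over 15 sec. Cells were seeded at 1,000/well and pre-cultured 4 h.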
% is scaled to controls: 0 for no effect and ±100 for the full control effect; potency is read from the fitted curve at half-maximal effect.

With `COc1ccccc1Oc1nc(-c2cccnc2)nc2ccccc12` as the molecule, how does the “activity change, negative = inhibition” value read?
The value was -18% (inactive).

For `Cc1cccc(C(=O)OC(C)C(=O)NC2CCCc3ccccc32)c1O` (stereo unspecified), which “activity change, negative = inhibition” value is on record?
Its value is 10.8% (inactive).

Which “activity change, negative = inhibition” value does the source give for `OC(Cn1c2ccccc2c2ccccc21)C[n+]1ccccc1` (stereo unspecified) here?
The value was -23.1% (inactive).

Which activity change, negative = inhibition does the source give for `COc1ccc(/C=C/C(=O)c2ccc(OC)cc2O)cc1` here?
The activity change, negative = inhibition was 1.23% [at 8.37 µM] (inactive).

Which “activity change, negative = inhibition” value does the source give for `CCOc1ccc2oc(C(=O)N(CC)CC(=O)Nc3ccc(NC(C)=O)cc3)c(C)c2c1` here?
The value was -16.3% (inactive).

Which “activity change, negative = inhibition” value does the source give for `COc1cc(OC)cc(-c2c(-c3cccs3)c3cc(-c4ccc(OC)nc4)ccc3n2C)c1` here?
The value was -8.98% (inactive).

With `COc1ccc(CNS(=O)(=O)c2ccc(NC(=O)N3CCCCC3)cc2)cc1` as the molecule, how does the Potency read?
Its Potency is 8.91 µM (active).

Which “activity change, negative = inhibition” value does the source give for `O=C(NCc1ccc2c(c1)OCO2)c1c(-c2ccsc2)sc2ccccc12` here?
The value was 6.14% (inactive).

With `COc1ccc(NC(=O)CNc2cc(S(=O)(=O)N3CCOCC3)ccc2N2CCOCC2)c(OC)c1` as the molecule, how does the “activity change, negative = inhibition” value read?
Its value is 11% (inactive).

For `CCCCCC(O)c1cccc(OCc2ccc3ccccc3n2)c1` (stereo unspecified), which Potency is on record?
Its Potency is 14.1 µM (active).

What about the activity change, negative = inhibition of the same molecule?
The activity change, negative = inhibition was 0.332% [at 8.37 µM] (inactive).

With `CN(C)c1nc(N)nc(CSc2nnnn2-c2cccc3ccccc23)n1` as the molecule, how does the Potency read?
The Potency was 3.16 µM (active).

For `CCCN(CC(=O)Nc1ccccc1OC)C(=O)CCC(=O)c1ccc(F)cc1`, which “activity change, negative = inhibition” value is on record?
Its value is -22.8% (inactive).

For `C[C@H]1CN([C@@H](C)CO)C(=O)Cc2cc(NC(=O)Cc3ccccc3)ccc2O[C@H]1CN(C)S(=O)(=O)c1cccs1`, which “activity change, negative = inhibition” value is on record?
Its value is -7.75% (inactive).

With `CCOc1c2ccc(C(=O)NC3CCCc4ccccc43)cc2nn1CC` (stereo unspecified) as the molecule, how does the Potency read?
Its Potency is 3.55 µM (active).

Which “activity change, negative = inhibition” value does the source give for `CCCN(C(=O)COC(=O)CNS(=O)(=O)c1ccc(NC(C)=O)cc1)C1CCS(=O)(=O)C1` (stereo unspecified) here?
The value was 18.2% (inactive).

Which “activity change, negative = inhibition” value does the source give for `NC(=S)NN=C1CCCC(C(F)(F)F)C1` (stereo unspecified) here?
Its value is 19.4% (inactive).

For `O=C(N/N=C/c1sc(N2CCCCC2)nc1-c1cccs1)c1cccnc1`, which Potency is on record?
The Potency was 11.2 µM (active).

With `COc1ccccc1N1CCN(C(=O)C2Cc3ccccc3CN2C(=O)c2ccco2)CC1` (stereo unspecified) as the molecule, how does the “activity change, negative = inhibition” value read?
Its value is 24% (inactive).

With `O=C(CSc1nc(Nc2ccccc2)nc(N2CCOCC2)n1)Nc1cc(Cl)ccc1O` as the molecule, how does the Potency read?
Its Potency is 10 µM (active).

Which “activity change, negative = inhibition” value does the source give for `COc1cc(O)c2c(=O)c3c(O)c(O)ccc3oc2c1OC` here?
Its value is -35.3% (inactive).

For `Cc1ccc(-c2csc(NCCc3nc4cc(Cl)c(Cl)cc4n3CCOCCO)n2)cc1`, which “activity change, negative = inhibition” value is on record?
Its value is -19.6% (inactive).

With `COc1cc(OC)cc(C(=O)NNC(=O)CCOc2ccccc2OC)c1` as the molecule, how does the “activity change, negative = inhibition” value read?
The value was 13.4% (inactive).

With `COc1ccccc1CNC(=O)CCCN1C(=O)NC2(CCCC2)C1=O` as the molecule, how does the “activity change, negative = inhibition” value read?
Its value is 3.98% (inactive).

For `Cc1cccc(C=CC(=O)c2ccc(Cl)cc2)c1`, which “activity change, negative = inhibition” value is on record?
Its value is -8.79% (inactive).

With `c1ccc(Cc2ccc(OCCn3ccnc3)cc2)cc1` as the molecule, how does the Potency read?
The Potency was 12.6 µM (active).

Which activity change, negative = inhibition does the source give for `COc1ccc(N2CCN(S(=O)(=O)c3cc4c5c(c3)C(C)C(=O)N5CCC4)CC2)cc1` (stereo unspecified) here?
The activity change, negative = inhibition was 0.733% [at 8.37 µM] (inactive).

Which “activity change, negative = inhibition” value does the source give for `O=C(CCCOc1ccccc1)NNC(=O)c1ccc(Cl)cc1` here?
The value was 22.7% (inactive).

For `CCOc1ccc(Br)cc1S(=O)(=O)N1CCC(C(=O)O)CC1`, which “activity change, negative = inhibition” value is on record?
The value was 7.38% (inactive).

For `COc1ccc(C(C)(C)C)cc1NC(=O)CCN1C(=O)C2CCCCC2C1=O` (stereo unspecified), which “activity change, negative = inhibition” value is on record?
The value was 2.14% (inactive).

With `COc1ccc(-c2cc(C(=O)NCCCN3CCCC3=O)c3ccccc3n2)cc1OC` as the molecule, how does the “activity change, negative = inhibition” value read?
The value was 17% (inactive).

With `CCC1CCCCN1CCCNC(=O)C1CCC(Cn2c(=O)[nH]c3ccccc3c2=O)CC1` (stereo unspecified) as the molecule, how does the “activity change, negative = inhibition” value read?
The value was -13.2% (inactive).

For `CC1(C)Cc2cccc(OCC(=O)NCc3ccccc3)c2O1`, which “activity change, negative = inhibition” value is on record?
Its value is 3.16% (inactive).

With `CCN(CC)S(=O)(=O)c1ccc(N(C)Cc2cccc(OC)c2OC)nc1` as the molecule, how does the Potency read?
Its Potency is 3.98 µM (active).

For `Cc1noc(C)c1C(=O)OC(C)C(=O)Nc1ccc2c(c1)OCO2` (stereo unspecified), which “activity change, negative = inhibition” value is on record?
Its value is 7.1% (inactive).

Which Potency does the source give for `O=C(C1CCCN(S(=O)(=O)c2ccccc2)C1)N1CCN(c2ccc(F)cc2)CC1` (stereo unspecified) here?
Its Potency is 20 µM (active).

Which Potency does the source give for `CC(=O)c1ccc2c(c1)c1ccccc1n2CC(C)C` here?
The Potency was 2.51 µM (active).

For `CCCCNc1nc2c(c(=O)[nH]c(=O)n2C)n1CCOc1ccccc1`, which “activity change, negative = inhibition” value is on record?
The value was -4.32% (inactive).

With `CC(C)(C)OC(=O)NNc1c2ccccc2nc2ccccc12` as the molecule, how does the Potency read?
Its Potency is 2.82 µM (active).

With `Cc1ccc(C)c(OCC(=O)NNC(=O)C2CCC2)c1` as the molecule, how does the “activity change, negative = inhibition” value read?
The value was -7.38% (inactive).

For `CCCc1cc(=O)[nH]c(SCC(=O)Nc2ccc(S(=O)(=O)N3CCCC3)cc2)n1`, which “activity change, negative = inhibition” value is on record?
The value was -9.93% (inactive).

Which “activity change, negative = inhibition” value does the source give for `CCCN(C(=O)CSc1nnc(N)s1)c1c(N)n(Cc2ccccc2)c(=O)[nH]c1=O` here?
Its value is -9.8% (inactive).

Which “activity change, negative = inhibition” value does the source give for `Cc1cccn2c(=O)c3cc(C#N)c(=NC(=O)c4cccnc4)n(CC4CCCO4)c3nc12` (stereo unspecified) here?
Its value is 2.8% (inactive).

Which “activity change, negative = inhibition” value does the source give for `COc1ccccc1C(=O)NCC(=O)OCC(=O)Nc1nnc(-c2ccccc2)o1` here?
Its value is 14.5% (inactive).

Which “activity change, negative = inhibition” value does the source give for `COc1cc(C(=O)Nn2c(CC(C)C)nc3ccccc3c2=O)cc(OC)c1OC` here?
The value was -5.06% (inactive).

For `CCc1cccc(CC)c1NC(=S)NCc1ccc2[nH]c(C)cc2c1`, which Potency is on record?
Its Potency is 14.1 µM (active).

Which “activity change, negative = inhibition” value does the source give for `Cc1cccc(OCC(=O)OCC(=O)Nc2ccc(Cl)cn2)c1` here?
The value was 10.5% (inactive).

With `COc1cc(-c2n[nH]c(=S)n2Cc2ccccc2)cc(OC)c1OC` as the molecule, how does the “activity change, negative = inhibition” value read?
The value was 26.4% (inactive).

For `O=C(COC(=O)Cn1[nH]c(=O)c2ccccc2c1=O)Nc1ncc(Cl)cc1Cl`, which “activity change, negative = inhibition” value is on record?
The value was 2.09% (inactive).

For `O=C(c1cccnc1)N(Cc1ccccc1)C(=O)c1cccnc1`, which “activity change, negative = inhibition” value is on record?
The value was 7.13% (inactive).

Which “activity change, negative = inhibition” value does the source give for `COc1ccc(NS(=O)(=O)c2ccc(N3CCOCC3)c(NC(=O)/C=C/C(=O)O)c2)cc1` here?
The value was -1.43% (inactive).

With `CCOc1ccc(OCC(=O)OC(C)C(=O)NC2CCCCC2C)cc1` (stereo unspecified) as the molecule, how does the “activity change, negative = inhibition” value read?
Its value is 14.8% (inactive).

With `CCOc1ccc(-c2cc(C)[n+](CCN(CC)CC)c(-c3ccc(OCC)cc3)c2)cc1` as the molecule, how does the Potency read?
The Potency was 11.2 µM (active).

With `CCS(=O)(=O)NCCc1ccc(OC)c(OC)c1` as the molecule, how does the “activity change, negative = inhibition” value read?
The value was -0.766% (inactive).

Which “activity change, negative = inhibition” value does the source give for `C=CCC(NC(=O)Cc1ccccc1)C(=O)NCCC` (stereo unspecified) here?
The value was 18.1% (inactive).

With `Cc1cc(C(=O)OCC(=O)Nc2ccccc2Cl)c(C)o1` as the molecule, how does the “activity change, negative = inhibition” value read?
The value was 22.3% (inactive).

For `O=S(=O)(NC1CCCCC1)c1ccc(F)c2ccccc12`, which Potency is on record?
Its Potency is 35.5 µM (active).

For `COCCn1c(SC(C)C(=O)NC2CC2)nnc1-c1cccc(C)c1` (stereo unspecified), which “activity change, negative = inhibition” value is on record?
The value was 9.78% (inactive).

For `Cc1ccc(-c2nn(-c3ccccc3)cc2C(=O)NC2CCC(O)CC2)cc1` (stereo unspecified), which “activity change, negative = inhibition” value is on record?
The value was -28.6% (inactive).

For `CCN(CC(=O)Nc1ccccc1C(=O)NC1CC1)Cc1cccs1`, which “activity change, negative = inhibition” value is on record?
The value was 0.258% (inactive).

With `COc1ccc(OCC(=O)NNC(=O)C2CCC2)cc1` as the molecule, how does the “activity change, negative = inhibition” value read?
The value was 11% (inactive).

For `COc1ccc(C(=O)C[n+]2ccc(C)cc2)cc1`, which “activity change, negative = inhibition” value is on record?
Its value is 11% (inactive).

Which “activity change, negative = inhibition” value does the source give for `CC(C)(C)OC(=O)NCCCCCNC(=O)c1[nH]cnc1C(=O)Nc1nccs1` here?
Its value is -1.35% (inactive).

For `COc1ccc(NC(=O)/C(N=Nc2cccc(S(=O)(=O)Nc3ccc(SC(F)F)cc3)c2)=C(\C)O)cc1`, which “activity change, negative = inhibition” value is on record?
The value was -5.31% (inactive).

With `C[C@]12CCC(=O)C=C1C=CC1C2CC[C@@]2(C)C1CC[C@@]21CCC(=O)O1` (stereo partly specified) as the molecule, how does the “activity change, negative = inhibition” value read?
Its value is -13.4% (inactive).

For `COc1ccc(NC(=O)N2CCC3(CC2)OCCO3)c(OC)c1`, which “activity change, negative = inhibition” value is on record?
Its value is -0.519% (inactive).
